Measurements as given in PubChem BioAssay AID1159580 (chemical genetic matrix, 2015).
“And” between values parts separate entries of the source, which are not always exact repeats. Equal values may be shown once. About 2,000 (36%) of roughly 5,500 compounds were called active. Another 18% or so got no clear call; they are omitted. Rule as the data show it: active = normalized growth mostly below about 0.91 (no sharp cut-off); inconclusive = no clear call, values can overlap the other calls; inactive = mostly above about 0.92. Some of the results follow.

Assay: chemical genetic growth profiling, strain panel (AID 1159580);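 also: tested at 20 µM; growth read once vehicle control cultures reached saturation at 30 °C; 1 = growth at the plate median or of vehicle wells; lower values mean less growth of the strain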
Details: S. cerevisiae deletion strains, growth OD

Measured: normalized growth

NC(=O)c1ccccc1O
inactive: locus YAL021C, strain ccr4, hits give low values 0.988 | locus YAL026C, strain drs2, hits give low values 0.996 | locus YAL030W, strain snc1, hits give low values 0.966 | locus YBL061C, strain skt5, hits give low values 0.97 | locus YBR009C, strain hhf1, hits give low values 1.04 | locus YBR021W, strain FUR4, hits give low values 1.04 | locus YBR023C, strain chs3, hits give low values 0.987 | locus YBR171W, strain sec66, hits give low values 0.959 | locus YBR229C, strain ROT2, hits give low values 0.999 | locus YBR231C, strain swc5, hits give low values 0.988 | locus YBR279W, strain paf1, hits give low values 0.997 | locus YCL011C, strain gbp2, hits give low values 0.956 | locus YCL016C, strain dcc1, hits give low values 1.01 | locus YCL029C, strain bik1, hits give low values 1.02 | locus YCL061C, strain MRC1, hits give low values 0.963 | locus YCL069W, strain vba3, hits give low values 0.974 | locus YCR088W, strain abp1, hits give low values 0.974 | locus YDL005C, strain med2, hits give low values 0.972 | locus YDL035C, strain GPR1, hits give low values 1.01 | locus YDL040C, strain nat1, hits give low values 0.984 | locus YDL074C, strain BRE1, hits give low values 0.997 | locus YDL101C, strain DUN1, hits give low values 1.01 | locus YDL134C, strain PPH21, hits give low values 1 | locus YDL185W, strain tfp1, hits give low values 1.01 | locus YDL192W, strain arf1, hits give low values 1.01 | locus YDR001C, strain nth1, hits give low values 0.967 | locus YDR069C, strain doa4, hits give low values 0.952 | locus YDR101C, strain arx1, hits give low values 1 | locus YDR137W, strain rgp1, hits give low values 0.964 | locus YDR159W, strain sac3, hits give low values 0.985 | locus YDR162C, strain NBP2, hits give low values 1.01 | locus YDR195W, strain ref2 0.927 | locus YDR297W, strain sur2, hits give low values 0.981 | locus YDR318W, strain mcm21, hits give low values 1.01 | locus YDR334W, strain swr1, hits give low values 0.935 | locus YDR335W, strain msn5, hits give low values 0.947 | locus YDR388W, hits give low values 1.01 | locus YDR392W, strain spt3, hits give low values 1.05 | locus YDR502C, strain sam2, hits give low values 0.997 | locus YEL003W, strain gim4, hits give low values 0.981 | locus YEL037C, strain rad23, hits give low values 0.976 | locus YEL061C, strain CIN8 (second series), hits give low values 0.98 | locus YEL061C, strain CIN8, hits give low values 1 | locus YER015W, strain faa2, hits give low values 1.01 | locus YER016W, strain bim1, hits give low values 1.01 | locus YER110C, hits give low values 1.01 | locus YER111C, strain swi4, hits give low values 0.97 | locus YER155C, strain BEM2 (second series), hits give low values 0.929 | locus YER155C, strain BEM2, hits give low values 1.01 | locus YER167W, strain BCK2, hits give low values 1.01 | locus YFR010W, strain ubp6, hits give low values 0.96 | locus YGL078C, strain dbp3, hits give low values 1 | locus YGL086W, strain mad1, hits give low values 0.998 | locus YGL167C, strain pmr1, hits give low values 0.961 | locus YGL173C, strain kem1, hits give low values 0.968 | locus YGL227W, strain vid30, hits give low values 0.975 | locus YGL240W, strain doc1, hits give low values 0.981 | locus YGL248W, strain PDE1, hits give low values 1 | locus YGL253W, strain hxk2, hits give low values 0.997 | locus YGR135W, strain pre9, hits give low values 1.02 | locus YGR229C, strain SMI1, hits give low values 1.01 | locus YGR252W, strain gcn5, hits give low values 1.03 | locus YHR013C, strain ard1, hits give low values 0.988 | locus YHR027C, strain rpn1, hits give low values 0.991 | locus YHR030C, strain SLT2, hits give low values 1 and 1.07 | locus YHR079C, strain IRE1 (second series), hits give low values 1.02 | locus YHR079C, strain IRE1, hits give low values 1.06 | locus YHR094C, strain hxt1, hits give low values 1 | locus YHR129C, strain ARP1, hits give low values 1.01 | locus YHR142W, strain chs7, hits give low values 0.946 | locus YHR200W, strain rpn10, hits give low values 1 | locus YIL066C, strain RNR3, hits give low values 0.993 | locus YIL073C, strain SPO22, hits give low values 1.05 | locus YIL125W, strain kgd1, hits give low values 1 | locus YIR030C, strain dcg1, hits give low values 1.01 | locus YJL092W, strain hpr5, hits give low values 0.96 | locus YJL095W, strain BCK1 (second series), hits give low values 0.973 | locus YJL095W, strain BCK1, hits give low values 1 and 1.05 | locus YJL115W, strain asf1, hits give low values 0.985 | locus YJL129C, strain trk1, hits give low values 0.992 | locus YJL134W, strain LCB3, hits give low values 1 | locus YJL154C, strain vps35, hits give low values 0.965 | locus YJL164C, strain tpk1, hits give low values 1 | locus YJL166W, strain qcr8, hits give low values 0.924 | locus YJL168C, strain set2, hits give low values 1.01 | locus YJL187C, strain SWE1 (second series), hits give low values 1.01 | locus YJL187C, strain SWE1, hits give low values 0.989 | locus YJR043C, strain POL32, hits give low values 0.985
